Laboratory results: PubChem BioAssay AID720647 (Broad Institute, 2013)
Several values for one entry are separate records, joined by “and”; a condition that tells them apart may be missing. Identical values can stand only once. The whole screen tested about 380,000 compounds, of which about 1,300 (0.34%) were called active.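 The calls were made as follows: active = drop in luminescence signal, shown as inhibition above about 50% in the replicate tests (limit read from the data, passing the limit was not always enough); inconclusive = probably only some replicates passing the limit; inactive = the rest.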 The list comes from a sample in which actives are over-represented; it also holds similar structures and randomly drawn compounds. Some compounds were tested as several samples or in several runs, with calls that do not always agree.

These compounds were tested on Drosophila bursicon receptor LGR2 (rickets) (assay: inhibitors of bursicon-induced LGR2 CRE-luciferase signal, primary screen, cell-based, HEK293, CRE-luciferase reporter, bursicon stimulation (AID 720647;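 also: agonist challenge used bursicon conditioned medium at about half maximal strength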)). Conditions: bursicon-stimulated, 4 h, at 9.99 µM, stronger effect = higher value.

inhibition, inactive:
COc1ccc2c3c(n(C)c2c1)[C@H](CO)N(C(=O)CC1CC1)CC31CCN(Cc2nccs2)CC1 4.96%
CCn1cc(/C=C(\NC(=O)c2ccc(C)cc2)C(=O)NCCN2CCOCC2)c2ccccc21 -9.89%
COc1ccc(S(=O)(=O)N(C)C[C@@H]2OCCCC[C@@H](C)Oc3ccc(N(C)C)cc3C(=O)N([C@@H](C)CO)C[C@@H]2C)cc1 -3.31%
Cc1cc(C)nc(NS(=O)(=O)c2ccc(N/C=C\C(=O)c3cccs3)cc2)n1 0.601%
CCCC(=O)Nc1ccc2c(c1)C(=O)N(C)C[C@H](OC)[C@H](C)CN(C(=O)c1ccccn1)[C@H](C)CO2 14%
O=C(CSc1ccccc1F)NC1CCS(=O)(=O)C1 (configuration not stated) 23.4%
C[C@H]1CN([C@@H](C)CO)C(=O)c2cc(NC(=O)Cn3cnnn3)ccc2O[C@H]1CN(C)C(=O)NC1CCCCC1 -0.859%
C[C@@H]1CN([C@@H](C)CO)S(=O)(=O)c2ccc(Br)cc2O[C@@H]1CN(C)C(=O)C1CCCCC1 -1.83%
COc1ccc2c3c(n(C)c2c1)[C@@H](CO)N(CC1CC1)CC31CN(C(=O)Nc2c(C)noc2C)C1 -9.38%
N#C[C@@H]1N[C@H](CO)[C@@H]1c1ccc(/C=C/c2ccccc2)cc1 -52.3%
C[C@@H]1CN([C@@H](C)CO)C(=O)c2cc(-c3ccc(F)cc3)cnc2O[C@H]1CN(C)C(=O)c1ccncc1 1.63%
C[C@H](CO)N1C[C@H](C)[C@@H](CN(C)Cc2ccccc2)OCCCC[C@H](C)Oc2ccc(NC(=O)Cc3ccccc3)cc2C1=O 3.25%
C[C@@H]1CN([C@H](C)CO)C(=O)CCCn2cc(nn2)CO[C@@H]1CN(C)Cc1ccc2cccnc2c1 -3.97%
CN1C(=O)c2cc(NC(=O)C3CC3)ccc2OC[C@H]2O[C@H](CC(=O)O)CC[C@H]21 -1.87%
COC(=O)C[C@H]1CC[C@H](NC(=O)Nc2ccc(C(F)(F)F)cc2)[C@H](CO)O1 -0.777%
O=C(CCCc1ccccc1)NCc1ccccc1 -36.7%
COc1ccc(CC(=O)NCc2nnc(SCC(=O)Nc3ncc(C)s3)n2C)cc1 8.94%
COCC(=O)N1[C@H](C(=O)N2CCN(C)CC2)[C@@H](CO)[C@@H]2Cn3c(ccc(C4=CCCC4)c3=O)[C@@H]21 -13.3%
C[C@@H]1CCCCO[C@H](CN(C)S(=O)(=O)c2cn(C)cn2)[C@H](C)CN([C@H](C)CO)C(=O)c2cc(N(C)C)ccc2O1 10.5%
COCC(=O)Nc1ccc2c(c1)OC[C@H](C)N(C(=O)c1cnccn1)C[C@@H](C)[C@@H](OC)CN(C)C2=O 10.6%
COCC(=O)N1[C@H](CNC(=O)c2ccccn2)[C@H](c2ccccc2)[C@@H]1CO 0.589%
C[C@H](CO)N1C[C@H](C)[C@H](CN(C)C(=O)Nc2ccc(F)cc2)Oc2ccc(NC(=O)Cc3cn(C)c4ccccc34)cc2CC1=O 10.8%
CCc1nc2cccnc2n1-c1ccc(C(=O)O)cc1 -11.5%
CC12CCC(=O)C=C1CCC1C2C(O)CC2(C)C1CCC2(O)C(O)CO (configuration not stated) -20.1%
CC(C)NC(=O)N(C)C[C@@H]1OCCCC[C@@H](C)Oc2ccc(NC(=O)CCCN(C)C)cc2C(=O)N([C@@H](C)CO)C[C@@H]1C 0.91%
COCC(=O)Nc1ccc2c(c1)[C@H]1C[C@@H](CC(=O)NCc3ccccc3F)O[C@H](CO)[C@H]1O2 -12.4%
C[C@@H]1CN([C@@H](C)CO)C(=O)CCCn2cc(nn2)CO[C@H]1CN(C)Cc1ccc(C(=O)O)cc1 6.13%
O=C(C1CCCCC1)N1[C@H](CO)[C@@H](c2ccccc2)C12CN(Cc1cccc(Cl)c1)C2 1.64%
O=C(CCc1ccccc1F)N1CCN(c2ccccc2)CC1 -17%
C[C@@H]1CN([C@@H](C)CO)C(=O)c2cc(NS(=O)(=O)c3ccccc3)ccc2O[C@H]1CN(C)S(=O)(=O)c1ccc(Cl)cc1 13.5%
CC(C)CC#Cc1cnc2c(c1)C(=O)N([C@H](C)CO)C[C@H](C)[C@@H](CN(C)Cc1ccccc1C(=O)O)O2 9.07%
Cc1ccc(-c2cnc3c(c2)C(=O)N([C@H](C)CO)C[C@H](C)[C@@H](CN(C)S(C)(=O)=O)O3)cc1 14.4%
O=C(O)CC(CC(=O)N1CCOCC1)c1ccccc1 (configuration not stated) 7.83%
C[C@@H]1CN([C@H](C)CO)C(=O)Cc2cc(NS(C)(=O)=O)ccc2O[C@@H]1CN(C)C(=O)Nc1ccc2c(c1)OCO2 -12.8%
CCOC(=O)C1=C(c2ccccc2)NC(=O)NC1c1cc(OC)c(OC)cc1OC (configuration not stated) 8.83%
CNC[C@@H]1Oc2ccc(NC(=O)Nc3ccc4c(c3)OCO4)cc2C(=O)N([C@H](C)CO)C[C@@H]1C -5.83%
COC(=O)N(C)C[C@H]1OCc2ccccc2-c2ccccc2C(=O)N([C@@H](C)CO)C[C@H]1C 2.52%
Cn1cnc(S(=O)(=O)N2C[C@@H]3N[C@H](C2)C3c2ccc(/C=C/c3ccccc3)cc2)c1 (some centres not stated) 7.15% and -2.81%
CCS(=O)(=O)N1CC2(CN(Cc3ccccc3)[C@@H](CO)c3c2c2ccc(OC)cc2n3C)C1 -9.3%
C=CC[n+]1c(-c2ccc(C)cc2)csc1NNC(=O)Nc1ccccc1 6.29%
CS(=O)(=O)N1[C@@H](C#N)[C@H](c2ccc(C#CC3CCCCC3)cc2)[C@@H]1CO -5.08%
C[C@H]1CN([C@@H](C)CO)C(=O)c2cc(NC(=O)C3CCCCC3)ccc2O[C@H]1CN(C)C(=O)Nc1ccccc1 2.55%
COc1ccccc1C#Cc1ccc([C@H]2[C@@H](C#N)N(C(=O)C3CCCCC3)[C@@H]2CO)cc1 18.3%
N#CCCN(C(=O)COC(=O)c1ccc2c(c1)OCCO2)c1ccccc1 4.75%
C[C@@H]1CCCCO[C@H](CN(C)CC2CC2)[C@@H](C)CN([C@H](C)CO)C(=O)c2cc(NC(=O)Cc3ccccc3)ccc2O1 2.52%
C[C@@H]1CN([C@H](C)CO)C(=O)c2cc(-c3ccccc3)cnc2O[C@H]1CN(C)C(=O)NC1CCCC1 9.83%
Cc1c(C(=O)NCCN(C)C)oc2ccc(S(=O)(=O)N3CCCC3)cc12 -6.68%
COc1ccc(OC)c(CNC(=O)CCc2nc(-c3cccs3)no2)c1 2.08%
Cc1noc(C)c1NC(=O)N(C)C[C@H]1Oc2ccc(NS(=O)(=O)c3ccc(F)cc3)cc2C(=O)N([C@@H](C)CO)C[C@H]1C -0.097%
COc1ccccc1-c1cn(CC[C@@H]2CC[C@H](NC(=O)c3ccccc3F)[C@H](CO)O2)nn1 0.819%
O=C(Nc1ccccc1)N1CCCCN2[C@H](CO)[C@@H](c3ccc(-c4ccccc4F)cc3)[C@H]2C1 17.4%
COc1ccc(-c2onc3ccc(C(C)=O)cc23)cc1 -9.6%
O=C1COc2ccc(C(=O)COC(=O)c3ccccc3Cl)cc2N1 -31.2%
C[C@@H]1CN([C@@H](C)CO)C(=O)c2cc(NS(=O)(=O)c3ccccc3)ccc2O[C@H]1CN(C)CC1CCCCC1 -4.25%
Cc1nc(N2[C@H](CO)[C@H](c3ccccc3)[C@H]2CNCC2CCCCC2)sc1C -6.28%
O=C1c2ccccc2C(Nc2ccc3c(c2)OCCO3)N1Cc1ccco1 (configuration not stated) 0.038%
C[C@H]1CN([C@@H](C)CO)S(=O)(=O)c2ccc(C#Cc3cccc(F)c3)cc2O[C@@H]1CN(C)S(=O)(=O)c1cn(C)cn1 16.7%
O=C(c1ccc(F)cc1)N1CC2(C1)[C@H](c1ccccc1)[C@@H](CO)N2Cc1ccccn1 -5%
O=C(C[C@H]1C=C[C@H](NC(=O)CC2CC2)[C@@H](CO)O1)NCc1ccccc1 -1.04%

inhibition, active:
C=CCN1CCN(C(=O)CCCc2ccccc2)CC1 66.7%
CCOC(=O)C(=Cc1ccccc1)C(=O)c1ccccc1 90.8%
CCOc1ccc(N/C=C/C(=O)c2ccccc2)cc1 70.1%
O=C(Nc1ccccc1Cl)/C(Cl)=C(\Cl)S(=O)c1ccccc1 (configuration not stated) 98.9%
CC(=O)Nc1ccc(-c2csc(NC(=O)Nc3ccccc3)n2)cc1 94.1%
O=C(O)c1cccc(NC(=S)N/N=C/c2c[nH]c3ccccc23)c1 75.5%
O=C(O)c1ccc(N/N=C/c2ccc3ncccc3c2)cc1 88.1%
Cc1ccc(C(=O)N/C(=C/c2ccc(-c3cccc([N+](=O)[O-])c3)o2)C(=O)NCCCN(C)C)cc1 77.8%
COc1ccc2c(c1)c(=Cc1ccc(N(C)C)cc1)c1cc(-c3ccccc3)[n+](C)n12 102%
N#C[C@@H]1[C@H](c2ccc(C#CC3CCCCC3)cc2)[C@@H](CO)N1S(=O)(=O)c1ccccc1 61.9%
CC(=O)Nc1cccc(C(=O)OCC(=O)c2ccc3c(c2)OCO3)c1 63.3%
COc1ccc(-c2csc(Nc3ccccn3)n2)cc1 78.5%

inhibition, 53% (active) and -30.1% (inactive):
Cn1cnc(S(=O)(=O)N2C[C@@H]3N[C@H](C2)C3c2ccc(-c3ccccc3F)cc2)c1 (some centres not stated)
